This is a sample that favours compounds with a hit; in the whole collection about 22% have one here.
LmPK inhibitor: inhibitors of Leishmania mexicana pyruvate kinase; AID 1721; Potency, µM (doses to about 57.5 µM), inactives show at the highest dose activity change, negative = inhibition, most hits filed as inhibitors; purified LmPK, Kinase-Glo ATP luminescence, 1 h; actives 0.37% (n = 290,000); Q27686; note: potency is the fitted concentration of half-maximal effect; % is set by controls: 0 for no effect and ±100 for the full control effect
Target sequence (Q27686 whole entry, looked up): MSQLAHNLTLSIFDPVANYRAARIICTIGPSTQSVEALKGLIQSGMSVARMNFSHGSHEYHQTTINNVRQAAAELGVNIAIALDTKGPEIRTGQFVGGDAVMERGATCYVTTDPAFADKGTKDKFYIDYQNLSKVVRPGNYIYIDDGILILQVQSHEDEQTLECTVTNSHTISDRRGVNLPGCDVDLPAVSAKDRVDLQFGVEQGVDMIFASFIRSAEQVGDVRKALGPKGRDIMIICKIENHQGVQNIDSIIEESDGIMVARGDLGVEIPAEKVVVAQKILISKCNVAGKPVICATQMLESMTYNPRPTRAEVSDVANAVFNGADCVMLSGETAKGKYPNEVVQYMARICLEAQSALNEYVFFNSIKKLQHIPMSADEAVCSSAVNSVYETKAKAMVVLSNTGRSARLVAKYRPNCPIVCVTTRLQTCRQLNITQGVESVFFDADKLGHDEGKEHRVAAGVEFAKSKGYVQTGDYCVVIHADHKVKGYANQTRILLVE
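In 50 mM imidazole pH 7.2 with 7 mM MgCl2, LmPK (0.1 nM) turned over PEP (0.5 mM) and ADP (0.1 mM) for 1 h at room temperature. Luciferase read-out of ATP.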
Pf growth 48h: inhibits P. falciparum growth in the first generation, 48 h; P. falciparum luciferase growth in erythrocytes, 48 h; Potency, µM (highest dose often 28.7 µM), for inactives: top-dose activity change, negative = inhibition, actives largely listed as inhibitors; actives 5.9% (n = 310,000); AID 504832; note: potency is the fitted concentration of half-maximal effect; % is set by controls: 0 for no effect and ±100 for the full control effect
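Luciferase-expressing P. falciparum in infected erythrocytes (2% hematocrit, 0.1% parasitemia final) in RPMI 1640/0.5% Albumax were exposed to compound for 48 hours at 37 C, 5% CO2; growth read as luminescence.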
Shiga inhibitor: blocks Shiga toxin action in Vero cells. inhibition, % at 38.7 µM. Vero cells, Shiga toxin protein synthesis inhibition reporter. actives 9.2% (n = 290,000). AID 2315; in the data active = inhibition mostly above about 28%, no sharp cut-off; inactive = mostly below about 43%; note: 0% is about no effect
Cycloheximide cs: counter-screen for Shiga toxin inhibitors: cycloheximide protein synthesis inhibition. cell reporter, cycloheximide protein synthesis inhibition counterscreen. max response, %. actives 12% (n = 300,000). AID 2314; in the data active = max response mostly above about 13%, no sharp cut-off; inactive = mostly below about 14%; note: read at 38.3 µM for the half of the compounds with a filed dose; 0% is about no effect
Pf growth 96h: P. falciparum growth inhibition at 96 hour, primary screen for plastid delayed-death inhibitors; actives 6.9% (n = 320,000); Potency, µM (titrated, usually from 28.7 µM), inactives show at the highest dose activity change, negative = inhibition, actives largely listed as inhibitors; P. falciparum luciferase reporter growth, 96 h; note: potency is the fitted concentration of half-maximal effect; % is set by controls: 0 for no effect and ±100 for the full control effect
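96 h incubation, 37 C, 5% CO2, of luciferase-reporter P. falciparum-infected RBCs (2% hematocrit, 0.05% parasitemia final) with test compounds; endpoint luminescence.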
* hit, by the source's call; ? = inconclusive; · = no result given; [ ] = dose if it differs, or a comment. Unless noted, calls come from the whole dose curve; as a rule, active = well fitted inhibition curve with a large enough effect; inconclusive = small, poorly fitted or top-dose-only effect, or another doubt; inactive = no such curve, though single readings can be large or run the other way.

SMILES	LmPK inhibitor	Pf growth 48h	Shiga inhibitor	Cycloheximide cs	Pf growth 96h
CC1=NN(c2ccccc2)C(=O)C1c1ccccc1 (stereo not given)	-2%	-19%	8	1	?
Cc1ccc(-n2c3c(c(=O)[nH]c2=O)C(NS(=O)(=O)c2ccc(Cl)cc2)(C(F)(F)F)C(=O)N3)cc1 (stereo not given)	2%	?	-5	-3	13µM*
Cc1cccc(/N=C/c2sc3ccccc3c2O)n1	?	9%	39*	44*	?
CC(=O)C(Sc1ncnc2sc3c(c12)CCCC3)C(C)=O	0%	9%	-5	-2	-1%
CCCn1c(/C=C/c2cc[n+](C)cc2)nc2ccccc21	-5%	?	-6	-3	13µM*
COc1ccc2c(=O)c(C(=O)NCCc3ccc(OC)c(OC)c3)c[nH]c2c1	6%	10µM*	-9	-1	?
COC1=C(Nc2ccc(C)cc2)C(=O)c2ccccc2C1=O	-13%	2.3µM*	102*	53*	1.2µM*
CC(C)(C)NCC(O)(c1ccc(Cl)cc1)c1ccc(Cl)cc1	-1%	?	-14	12	?
COc1cccc(-c2nc(CS(=O)(=O)CC(=O)NC3CCCCC3C)c(C)o2)c1 (stereo not given)	-2%	?	2	-5	?
COc1ccc(NC(=O)NNC(=O)c2cc3ccccc3cc2O)cc1	-9%	6%	-11	1	35%
CCc1ccc(CN(C)C(=O)c2cc(COc3cccc4cnccc34)on2)cc1	-1%	?	1	-1	31%
O=C(Cn1nnc2c(cnn2-c2ccc(F)cc2)c1=O)c1ccccc1F	2%	0%	19	9	34%
Cc1ccc(C(C)C)c(OCC(=O)NS(=O)(=O)c2ccc(Cl)cc2)c1	-1%	2%	-12	-3	0%
CCOC(=O)c1sc(=S)n(-c2ccc(F)c(F)c2)c1N	5%	5%	12	-2	?
O=C(c1ccc(F)cc1)C1CCN(C(=O)Nc2ccccc2Cl)CC1	1%	-26%	23	-3	2.9µM*
CCCn1c(N)c(N(CCOC)C(=O)Cc2ccc(S(=O)(=O)N3CCOCC3)s2)c(=O)[nH]c1=O	·	11%	·	·	-4%
O=c1c2ccccc2nc(SCc2ccccc2)n1Cc1ccco1	2%	?	110	36*	18%
CC1CCc2c(sc(NC(=O)c3cccs3)c2C(=O)O)C1 (stereo not given)	3%	100%	81*	47*	28%
COc1cc(OC)c(NC(=O)CS(=O)(=O)Cc2nc(-c3ccc(C)cc3)oc2C)cc1Cl	9%	·	46	3	8.3µM*
O=C(Nc1c(C(=O)N2CCN(c3ccccn3)CC2)oc2ccccc12)c1cccc([N+](=O)[O-])c1	2%	?	-12	-7	34%
CCC(C)(C)NC(=O)C(c1ccc(OC)cc1)N(C(=O)CCC(=O)Nc1cc(C)on1)c1ccccc1F (stereo not given)	-7%	?	-8	-1	?
COc1ccc(-c2nc(=S)[nH][nH]2)cc1	-1%	89%	108*	13*	?
O=C(Nc1ccccc1C(=O)Nc1nnc(C(F)(F)F)s1)c1ccccc1Cl	0%	?	8	11	4.7µM*
Cc1ccc(C)c(Cn2nnc3c(=O)[nH]c(C4CCN(C(=O)c5ccco5)CC4)nc32)c1	-3%	?	-3	4	-11%
O=[N+]([O-])c1ccc(S(=O)(=O)N/N=C/c2ccco2)cc1	10%	5%	-26	-4	-5%
SMILES	LmPK inhibitor	Pf growth 48h	Shiga inhibitor	Cycloheximide cs	Pf growth 96h
CCOC(=O)NC(O)C(=O)c1cccs1 (stereo not given)	-4%	8%	18	-4	5.2µM*
COc1ccccc1N1CCN(C(=S)NC(=O)/C=C/c2ccccc2)CC1	-5%	?	30	12	?
COc1cc(C2Nc3cc(C)c(C)cc3NC3=C2C(=O)CC(C)(C)C3)ccc1OC(C)=O (stereo not given)	7%	5%	30	15	?
O=C1C(Cl)=C(Nc2ccc(F)cc2)C(=O)N1CCc1ccccc1	-2%	8%	82*	59*	?
O=C(c1ccc(Cl)c(S(=O)(=O)N2CCCCCC2)c1)N1CCN(c2ccccc2O)CC1	-1%	?	17	-3	?
O=C(Nc1cccc(OCC(=O)N2CCOCC2)c1)c1ccc(C(F)(F)F)cc1	1%	21%	17	-1	-1%
CCCCCCC(=O)N1C/C=C\C(c2ccc(OC)cc2)N(Cc2ccc(F)cc2)C(=O)[C@H]1Cc1ccccc1 (stereo not given in full)	5%	9.3µM*	-6	-5	7.4µM*
OCC1(Cc2ccc(Cl)cc2)CCN(CCCc2ccccc2)CC1	2%	?	-20	0	3%

Assay outcomes as filed in PubChem BioAssay.
